# Screening data deposited in PubChem BioAssay by National Center for Advancing Translational Sciences (NCATS).
# DT40 TDP1 CPT – qHTS for Inhibitors of human tyrosyl-DNA phosphodiesterase 1 (TDP1): qHTS in cells in presence of CPT | AID 686979, 2013 | Potency, µM (highest dose often 46.2 µM), actives largely listed as inhibitors | chicken DT40 Tdp1-/-;hTDP1 cells + 20 nM CPT, ATP luminescence, 48 h | actives 12% (n = 420,000); also: nearly all actives have a fitted effect of over 55% in size
#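 Chicken DT40 Tdp1-/- cells stably complemented with human TDP1 were seeded at 400 cells/well in medium containing 20 nM camptothecin, exposed to pin-transferred compounds, and grown at 37 °C for at least 48 hr. Viability was read as ATP luminescence.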
# VP16 counter – VP16 counterscreen qHTS for inhibitors of ROR gamma transcriptional activity; Drosophila S2 Gal4-VP16 UAS-luciferase, luminescence, 20 h; Potency, µM (highest dose often 53.6 µM), most hits filed as inhibitors; actives 3.5% (n = 310,000); AID 2546, 2010;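 also: Gal4-VP16 expression switched on by copper sulfate through the metallothionein promoter; nearly all actives have a fitted effect of over 50% in size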
# DT40 TDP1 no CPT – qHTS for Inhibitors of human tyrosyl-DNA phosphodiesterase 1 (TDP1): qHTS in cells in absence of CPT. DT40 Tdp1-/- hTDP1 cells, no CPT, ATP luminescence, 48 h. Potency, µM (titrated, usually from 46.2 µM), most hits filed as inhibitors. actives 15% (n = 420,000); also: nearly all actives have a fitted effect of over 55% in size
#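 A cellular qHTS used chicken DT40 cells lacking endogenous Tdp1 but carrying stably transfected human TDP1. Compounds were applied without camptothecin, and cell growth kinetics were judged by ATP-dependent luminescence after ≥48 hr.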
# RORgamma inh – qHTS for inhibitors of ROR gamma transcriptional activity | AID 2551, 2010 | Nuclear receptor ROR-gamma (Mus musculus), P51450 | Potency, µM (series often up to 53.6 µM), usual class: inhibitors | actives 5.4% (n = 310,000) | Drosophila S2 Gal4-RORgamma UAS-luciferase reporter, 20 h; also: nearly all actives have a fitted effect of over 60% in size
#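 Luciferase reporter read in Schneider cells carrying Gal4-RORγ (mouse) and UAS-Photinus luciferase; cells given compound 1 h before 700 uM copper sulfate induction, then incubated 20 h at ambient temperature.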
# TDP1 block – qHTS Assay for Inhibitors of Tyrosyl-DNA Phosphodiesterase (TDP1) | Tyrosyl-DNA phosphodiesterase 1 (Homo sapiens), Q9NUW8 | recombinant TDP1, AlphaScreen DNA substrate cleavage | Potency, µM (top dose mostly 130 µM), usual class: inhibitors | actives 0.28% (n = 350,000); also: nearly all actives have a fitted effect of over 40% in size
# Target sequence (Q9NUW8 whole entry, looked up): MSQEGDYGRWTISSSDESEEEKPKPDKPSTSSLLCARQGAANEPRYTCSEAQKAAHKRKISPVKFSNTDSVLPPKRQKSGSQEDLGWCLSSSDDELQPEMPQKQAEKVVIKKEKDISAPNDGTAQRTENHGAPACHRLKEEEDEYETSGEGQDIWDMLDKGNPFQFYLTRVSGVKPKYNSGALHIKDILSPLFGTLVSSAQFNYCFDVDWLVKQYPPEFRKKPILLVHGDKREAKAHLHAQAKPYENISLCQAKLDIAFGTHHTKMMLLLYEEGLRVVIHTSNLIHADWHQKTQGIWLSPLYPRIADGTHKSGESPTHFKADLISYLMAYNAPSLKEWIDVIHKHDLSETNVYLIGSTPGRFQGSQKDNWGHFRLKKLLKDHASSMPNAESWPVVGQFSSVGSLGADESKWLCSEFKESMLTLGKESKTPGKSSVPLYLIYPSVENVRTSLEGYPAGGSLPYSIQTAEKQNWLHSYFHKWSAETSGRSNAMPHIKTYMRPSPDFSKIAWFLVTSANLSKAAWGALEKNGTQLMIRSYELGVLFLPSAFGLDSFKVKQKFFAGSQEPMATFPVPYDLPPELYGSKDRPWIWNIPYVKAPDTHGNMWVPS
#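 Enzyme-compound mixtures sat 15 min at room temperature, followed by a 5 min reaction with 15 nM final substrate and 10 min with AlphaScreen beads. Recombinant human Tdp1 was used at 1 nM final.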
# A number is an active result; – = inactive; ? = inconclusive; · = no result given; [ ] = dose if it differs, or a comment. Sampled rows, rich in hits. Any-hit rate of the full collection: about 19%. Calls follow the shape of the dose curve; as a rule, active = well fitted curve in the direction sought with a large enough effect; inconclusive = small, poorly fitted or top-dose-only effect, or another doubt; inactive = no such curve, though single readings can be large; an effect the other way counts as inactive or inconclusive.
SMILES,DT40 TDP1 CPT,VP16 counter,DT40 TDP1 no CPT,RORgamma inh,TDP1 block
O=c1c2c3nc4ccccc4nc3n(/N=C/c3ccco3)c2ncn1CCC1=CCCCC1,16µM,–,21µM,–,–
O=C(Cc1ccc(Cl)c(Cl)c1)N1CCOCC1,–,–,–,–,·
COc1ccc(C2CC(c3cccs3)=NN2C(=O)CSC2=NCCS2)cc1 (stereo not given),–,–,?,–,–
Cc1ccccc1C(=O)Oc1ccc(-c2csnn2)cc1,–,–,–,–,–
O=C(NC(=S)NCC1CCCO1)c1ccccc1F (stereo not given),–,–,–,?,–
COC(=O)c1ccc(NCc2cc(O)ccc2O)cc1O,5.2µM,·,3.3µM,·,·
COc1cc2c(C(=O)Nc3ccc4c(c3)OCO4)cn(CC(C)C)c(=O)c2cc1OC,·,–,·,–,–
COc1ccc(C(=O)NC2CC3CCCC(C2)N3Cc2ccccc2)cc1OC (stereo not given),–,–,–,–[1.91 µM],·
COCCCN1CC23C=CC(O2)C(C(=O)O)C3C1=O (stereo not given),?,–,?,?,–
Cc1ccc(CN2CCSc3ccc(C(=O)NC4CCN(Cc5ccccc5)CC4)cc32)cc1,7.31µM,–,8.2µM,?,–
CCOC(=O)c1c(C)[nH]c(C(=O)NNC(=O)c2ccccc2F)c1C,–,·,–,·,–
COc1cc(C(=O)Nc2nc(-c3ccc(F)cc3)cs2)ccc1OCC(=O)N1CCOCC1,18µM,–,12µM,?,–
O=C(O)c1ccc(/C=N/NC(=O)c2cc3c(ccc4ccccc43)o2)cc1,?,–,–,–,40µM
CC(C)(C)c1cc(C(=O)NCc2ccco2)ccn1,–,·,–,–[0.365 µM],–
Cc1cc(Nc2ccccc2)nc(NCc2ccccc2)n1,8.2µM,11µM,4.1µM,2.8µM,–
N#C/C(=C\c1cccnc1)C(=O)Nc1cccc2ccccc12,?,?,?,?,–
Cc1noc(C)c1COc1ccccc1C(=O)N1CCN(S(=O)(=O)c2ccccc2C#N)CC1,–,·,–,·,·
Cc1ccc(Nc2ccc(-n3ccnc3)nn2)cc1C,–,–,–,–,–
COC(=O)C1=C(C)N=c2s/c(=C/c3ccoc3)c(=O)n2C1c1ccccc1 (stereo not given),23µM,–,?,–,–
COc1cccc(-n2c(SCC(=O)Nc3cccc(Cl)c3)nc3c(oc4ccccc43)c2=O)c1,?,·,–,·,–
CC(CC(=O)Nc1ccc2c(c1)c(=O)n(C)n2-c1ccccc1F)c1ccccc1 (stereo not given),6.5µM,·,5.8µM,·,·
Cc1ccc(S(=O)(=O)N(C)C[C@H]2OCCCC[C@H](C)Oc3ccc(NC(=O)Nc4cccc5ccccc45)cc3C(=O)N([C@@H](C)CO)C[C@H]2C)cc1,–,·,?,·,·
CN(C)C(=O)CCc1ccc2c3c([nH]c2c1)[C@]1(C)[C@@H](C(=O)N2CCCCC2)C[C@H](CC(=O)NCC24CC5CC(CC(C5)C2)C4)C(=O)N1CC3,9.2µM,·,13µM,·,–
Cc1ccc(/C=N/Nc2ncnc3nc[nH]c23)cc1,–,–,–,–,·
O=C(NCc1nnc2n1CCN(Cc1cccc(C(F)(F)F)c1)CC2)c1ccncc1,–,·,–,·,·
SMILES,DT40 TDP1 CPT,VP16 counter,DT40 TDP1 no CPT,RORgamma inh,TDP1 block
O=C(N1CCCCC1)C12CC3CC(C1)CC(C(=O)N1CCCCC1)(C3)C2,?,–,23.1µM,–,–
COC(=O)N1C(=O)[C@](CC(C)C)(c2ccccc2)N1C(=O)OC,21µM,–,16µM,–,·
CN1CCN(C(=O)CCNC(=O)Cn2ccc3ccccc3c2=O)CC1,–,–,?,–,–
CCC(=O)NC(c1ccc([N+](=O)[O-])cc1)c1c(O)ccc2ccccc12 (stereo not given),20µM,11.2µM,?,?,–
COc1ccc(-c2cc(C(=O)OCC(=O)NC3CC3)c3ccccc3n2)cc1,?,·,?,·,–
CCCCC(=O)NC(c1ccc([N+](=O)[O-])cc1)c1c(O)ccc2ccccc12 (stereo not given),16.4µM,?,20.6µM,?,–
O=C(C1CCC(Cn2c(=S)[nH]c3ccccc3c2=O)CC1)N1CCN(c2ccccn2)CC1 (stereo not given),?,?,23.1µM,5.62µM,–
Cc1ccc(OCC(=O)Oc2ccc(C)c(C)c2)cc1,–,–,–,–,50µM
O=C(NCCCN1CCOCC1)c1ccc(Cl)cc1,–,–,–,–,–
CCC(C(=O)Nc1cc(C)on1)c1ccccc1 (stereo not given),–,–,–,–,–
CCc1ccc(/C=N\NC(=O)c2ccc(Br)o2)s1,?,5µM,23µM,1.6µM,–
O=C(Nc1ccc(S(=O)(=O)N2CCOCC2)cc1)c1cccc(Br)c1,–,–,–,–,·
C[C@@H]1CN([C@H](C)CO)S(=O)(=O)c2ccc(-c3ccc(C(=O)N(C)C)cc3)cc2O[C@H]1CN(C)C(=O)Cc1ccccn1,–,·,–,·,·
COc1ccccc1C(=O)NCC(c1cccs1)N1CCc2ccccc21 (stereo not given),20.6µM,·,18.4µM,·,–
O=C(N/N=C/c1ccco1)c1cc(-c2ccccc2)nc2ccccc12,?,10µM,4.11µM,7.08µM,–
O=C(Nc1ccccc1N1CCCC1)c1cc(Cl)ccc1Cl,–,–,–,–,–
CC(C)N(Cc1nc(-c2ccccc2)no1)C(=O)C1CCCCC1,?,–,?,–,–
CC(C)NCCCCOc1cccc(Br)c1,?,–,23µM,–,–
CCOc1cccc(C2C=C(c3ccc4c(c3)OCO4)NC(c3ccccc3F)N2)c1O (stereo not given),11µM,·,16µM,·,–
C=CCNC(=O)c1onc(CSc2ccc(C(C)C)cc2)c1C(=O)O,–,?,–,?,–
O=C(COc1cccc(F)c1)N[C@@H](Cc1ccccc1)c1nc2ccccc2[nH]1,–,–,?,–,–
Cc1ccc2c(CN3CCN(Cc4ccccc4Cl)CC3)cc(=O)oc2c1,16.4µM,·,23.1µM,·,–
CC(Oc1ccccc1)C(=O)NCC1Cc2cc(F)cc(-c3ccccn3)c2O1 (stereo not given),–[9.04 µM],·,–,·,·
CC1CN(S(=O)(=O)c2cccc(C(=O)N(CCc3ccccc3)Cc3ccccc3)c2)CC(C)O1 (stereo not given),7.3µM,·,5.8µM,·,–
COC(=O)c1cc2c(n1S(=O)(=O)c1ccc(C)cc1)C(=O)C(=O)c1[nH]cc(C(=O)OCc3ccccc3)c1-2,0.82µM,·,1.6µM,·,·
O=C(CSc1n[nH]c(=O)[nH]c1=O)c1ccc(Cl)cc1Cl,–,–,–,–,·
